GLS inh: qHTS for Inhibitors of Glutaminase (GLS); Glutaminase kidney isoform, mitochondrial (Homo sapiens), O94925; GLS enzymatic activity, qHTS titration; Potency, µM (top dose mostly 45.5 µM), actives largely listed as inhibitors; actives 0.21% (n = 410,000)
Target sequence (O94925 whole entry, looked up, canonical isoform): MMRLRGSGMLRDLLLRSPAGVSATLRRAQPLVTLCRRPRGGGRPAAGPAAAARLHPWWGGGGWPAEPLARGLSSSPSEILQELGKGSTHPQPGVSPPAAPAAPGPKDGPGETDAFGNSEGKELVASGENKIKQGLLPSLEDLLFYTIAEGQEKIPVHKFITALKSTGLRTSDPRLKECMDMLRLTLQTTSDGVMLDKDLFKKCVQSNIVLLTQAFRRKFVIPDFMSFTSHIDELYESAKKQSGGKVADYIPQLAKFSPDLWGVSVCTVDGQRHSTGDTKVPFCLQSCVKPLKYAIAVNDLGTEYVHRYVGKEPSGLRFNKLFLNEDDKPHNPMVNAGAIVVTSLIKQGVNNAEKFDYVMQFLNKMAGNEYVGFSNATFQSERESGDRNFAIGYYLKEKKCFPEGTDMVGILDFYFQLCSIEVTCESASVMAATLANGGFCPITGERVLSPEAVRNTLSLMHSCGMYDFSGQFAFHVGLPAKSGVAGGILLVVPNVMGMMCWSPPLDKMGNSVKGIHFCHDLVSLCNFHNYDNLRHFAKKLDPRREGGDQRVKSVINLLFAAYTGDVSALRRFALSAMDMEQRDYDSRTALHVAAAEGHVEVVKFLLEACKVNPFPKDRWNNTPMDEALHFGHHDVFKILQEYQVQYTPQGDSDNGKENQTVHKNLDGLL
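Coupled fluorescence readout: glutamate oxidase/HRP/Amplex Red detect glutamate formed by hKGA from L-glutamine (1 mM solution added). Buffer 45 mM KH2PO4 pH 8.2, 0.02% Tween-20; reads at t0 and 30 min RT.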
PTHR1 ag: qHTS for PTHR1 Agonists: Primary Screen; Parathyroid hormone/parathyroid hormone-related peptide receptor (Homo sapiens), Q03431; HEK293 GP2 PTHR1 cells, GloSensor cAMP luminescence, 1 h; Potency, µM (top dose mostly 115 µM), actives largely listed as activators; actives 0.075% (n = 410,000); AID 743266, 2014; further: nearly all actives have a fitted effect of over 55% in size
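HEK-293-derived GP2 cells expressing PTHR1 and a GloSensor cAMP reporter, 3,000/well, plated overnight, given luciferin plus IBMX (each 0.5 mM as added) for 1 h at 37 °C, then compound for 1 h at 37 °C. Luminescence was read after 15 min at room temperature.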
GLP-1R agonist: qHTS of GLP-1 Receptor Agonists | HEK293 GLP-1R CRE-luciferase, luminescence, 4-6 h; cells express a hypersensitive GLP-1R form | Potency, µM (top dose mostly 45.6 µM), actives largely listed as activators | actives 0.007% (n = 380,000) | AID 624172, 2012
12-LOX inh: Primary qHTS assay for inhibitors of human arachidonate 12S-lipoxygenase (ALOX12): Round 2 | Polyunsaturated fatty acid lipoxygenase ALOX12 (Homo sapiens), P18054 | purified 12hLO, xylenol orange hydroperoxide absorbance | Potency, µM (top dose mostly 108 µM), actives largely listed as inhibitors | actives 1.1% (n = 580,000)
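Purified human 12hLO (150 nM final) in 25 mM Hepes, 0.01% Triton X-100, pH 7.0 was preincubated 15 min at room temperature with compound. Then 40 uM arachidonic acid was added, 30 min. Hydroperoxide was read by Fe-XO absorbance ratio 573/405 nm.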
GRP78 ERSR act: qHTS for Inducers of the Endoplasmic Reticulum Stress Response (ERSR) in Human Glioma: qHTS | AID 602332, 2012 | Potency, µM, hits mostly activators | actives 0.02% (n = 420,000) | U87-MG GRP78 promoter luciferase reporter, 16 h; further: series mostly up to about 76 µM; nearly all actives have a fitted effect of over 35% in size
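Stably transfected U87-MG glioma cells carrying a GRP78-based luciferase sensor; 16 h compound incubation. Luminescence end-point read 10 min after Bright-Glo addition at room temperature.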
GLP-1R inv ag: qHTS of GLP-1 Receptor Inverse Agonists (Inhibition Mode). actives 1.6% (n = 410,000). HEK293 GLP-1R CRE-luciferase, luminescence, 24 h; GLP-1R form is constitutively active. Potency, µM (titrated, usually from 38.3 µM), most hits filed as inhibitors; further: nearly all actives have a fitted effect of over 55% in size
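Seeding at 200 cells/uL, 12 h culture, 24 hr compound treatment, then luciferase reagent and a luminescence read; cells are HEK293 stably expressing a constitutively active GLP-1R plus cAMP-responsive luciferase.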
Each line names hits and unclear results; the compound was inactive in the other large screens. Compounds with a hit are over-represented: about 2.3% of the library has one in this group of screens. The call rests on the fitted dose curve; in most records, active means well fitted curve in the direction sought with a large enough effect; inconclusive means small, poorly fitted or top-dose-only effect, or another doubt; inactive means no such curve, though single readings can be large; an effect the other way counts as inactive or inconclusive.

COc1ccccc1N1CCN(C(=O)c2sc3nc(C)nc(N4CCN(c5ccccn5)CC4)c3c2C)CC1	12-LOX inh inconclusive, GLP-1R inv ag 5µM
C=CCNC(=O)C1CC1(c1cccc(C)c1)c1cccc(C)c1 (stereo unspecified)	GLP-1R inv ag inconclusive
O=C(/C=C/c1ccccc1[N+](=O)[O-])Nc1cccc(S(=O)(=O)NC2=NCCCCC2)c1	none
CC(CCc1ccccc1)NC(=O)CNC(=S)N(Cc1cccs1)C1CCCC1 (stereo unspecified)	12-LOX inh inconclusive, GLP-1R inv ag 5µM
O=C1CCCC(O)=C1N=Nc1ccc2c(c1)OCO2	none
Cc1ccc(NC(=O)c2ccccc2C)c(Br)c1	none (no result: GLS inh, PTHR1 ag, GLP-1R agonist, GRP78 ERSR act, GLP-1R inv ag)
CC(Sc1nnc(COc2ccc3c(c2)CCCC3)n1C)C(=O)Nc1ccc2c(c1)OCO2 (stereo unspecified)	none (no result: GLS inh, PTHR1 ag, GLP-1R agonist, GRP78 ERSR act, GLP-1R inv ag)
COc1cccc(CNC(=O)CN2C(=O)N(c3ccccc3C)S(=O)(=O)c3ccccc32)c1	none (no result: GLS inh, PTHR1 ag, GLP-1R agonist, GRP78 ERSR act, GLP-1R inv ag)
C#CCOc1c(Cl)cc(/C=C2/C(=O)ON=C2C)cc1OC	12-LOX inh 28.2µM
Cc1ccc(C2=Nc3ccc(Cl)cc3OC2)cc1	12-LOX inh 22µM (no result: GLS inh, PTHR1 ag, GLP-1R agonist, GRP78 ERSR act, GLP-1R inv ag)
CCC(C(=O)Nc1cc(OC)ccc1OC)n1nc(-c2ccccc2)c2c(c1=O)CCCC2 (stereo unspecified)	GLP-1R inv ag 13µM (no result: GLP-1R agonist)
CN1CCN(c2nc(-c3ccc(C(C)(C)C)cc3)nc3ccccc23)CC1	12-LOX inh 32µM, GLP-1R inv ag 8.9µM
CCn1nc(-c2ccc(C)c(S(=O)(=O)NCc3ccc(C)cc3)c2)c2c(c1=O)CCCC2	none (no result: GLS inh, PTHR1 ag, GLP-1R agonist, GRP78 ERSR act, GLP-1R inv ag)
CCOC(=O)N1CCN(C(=O)c2ccc3c(=O)n(Cc4ccc(Cl)cc4)c(=S)[nH]c3c2)CC1	GLP-1R inv ag 2µM
O=C(O)C1CC(=O)N(c2ccc(S(=O)(=O)Nc3ccccc3F)cc2)C1 (stereo unspecified)	none (no result: GLS inh, PTHR1 ag, GLP-1R agonist, GRP78 ERSR act, GLP-1R inv ag)
CCN1C(=O)N[C@@H](c2cccc(F)c2)C(C(C)=O)=C1C	none
N#CCC(=O)Nc1ccc(C(=O)NNC(=S)NC2CCCCC2)cc1	GLS inh 18µM
CCOCCn1c(COc2ccc(C)cc2)nc2ccccc21	GLP-1R inv ag 7.1µM
O=C(COc1ccccc1[N+](=O)[O-])OCC(=O)c1ccc(Br)s1	12-LOX inh 45µM
CCCCCCCc1ccc(-c2ccc(OC(F)F)cc2)nc1	none (no result: GLS inh, PTHR1 ag, GLP-1R agonist, GRP78 ERSR act, GLP-1R inv ag)
O=C(NC1CCCCC1)N1CCC2(CC1)Nc1ccccc1-n1cccc12	none (no result: GLS inh, PTHR1 ag, GLP-1R agonist, GRP78 ERSR act, GLP-1R inv ag)
Cn1nnnc1NCc1ccc(-c2ccc(Br)cc2)o1	none (no result: GLS inh, PTHR1 ag, GLP-1R agonist, GRP78 ERSR act, GLP-1R inv ag)
COc1ccc(CCNC(=O)CSc2nc(Cl)nc3nc[nH]c23)cc1	none (no result: GLS inh, PTHR1 ag, GLP-1R agonist, GRP78 ERSR act, GLP-1R inv ag)
O=C(c1cc(S(=O)(=O)N2CCOCC2)ccc1F)N(CCc1ccccc1)Cc1ccccc1	GLP-1R inv ag 10µM
CCC(C)Sc1nc2c(c(=O)n(C)c(=O)n2C)n1Cc1ccccc1Cl (stereo unspecified)	none (no result: GLS inh, PTHR1 ag, GLP-1R agonist, GRP78 ERSR act, GLP-1R inv ag)
CCOC(=O)c1cnc2c(OC)cccc2c1Nc1cc(C(=O)O)ccc1C	none (no result: GLS inh, PTHR1 ag, GLP-1R agonist, GRP78 ERSR act, GLP-1R inv ag)
O=C(CCc1cc(Cl)no1)N(CCS(=O)(=O)N1CCOCC1)Cc1ccccn1	12-LOX inh 7.9µM (no result: GLS inh, PTHR1 ag, GLP-1R agonist, GRP78 ERSR act, GLP-1R inv ag)
COCCNC(=S)N1CCC2CC1c1cc(-c3ccc4c(c3)OCO4)ccc12 (stereo unspecified)	12-LOX inh 28µM, GLP-1R inv ag inconclusive

Compound activity from PubChem.
